Source: PubChem BioAssay (Fisher Drug Discovery Resource Center)
NPYLR7 agonist: activates Aedes aegypti NPYLR7 receptor. hit rate 0.15% among 270,000. AID 1259423. activation, % at 10 µM. HEK293T NPYLR7/Galpha15, GCaMP6s calcium fluorescence; in the data active means activation above about 40%;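 further: 0% = vehicle and 100% = reference agonist at the receptor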
mcGAS lum: blocks mouse cGAS activity; hit rate 0.15% among 160,000; AID 1259399; Q8C6L5; recombinant cGAS, Kinase-Glo ATP depletion luminescence; inhibition, % at 12.5 µM;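 further: 0% = negative control wells and 100% = reference inhibitor with no enzyme activity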
Target sequence (Q8C6L5 whole entry, looked up): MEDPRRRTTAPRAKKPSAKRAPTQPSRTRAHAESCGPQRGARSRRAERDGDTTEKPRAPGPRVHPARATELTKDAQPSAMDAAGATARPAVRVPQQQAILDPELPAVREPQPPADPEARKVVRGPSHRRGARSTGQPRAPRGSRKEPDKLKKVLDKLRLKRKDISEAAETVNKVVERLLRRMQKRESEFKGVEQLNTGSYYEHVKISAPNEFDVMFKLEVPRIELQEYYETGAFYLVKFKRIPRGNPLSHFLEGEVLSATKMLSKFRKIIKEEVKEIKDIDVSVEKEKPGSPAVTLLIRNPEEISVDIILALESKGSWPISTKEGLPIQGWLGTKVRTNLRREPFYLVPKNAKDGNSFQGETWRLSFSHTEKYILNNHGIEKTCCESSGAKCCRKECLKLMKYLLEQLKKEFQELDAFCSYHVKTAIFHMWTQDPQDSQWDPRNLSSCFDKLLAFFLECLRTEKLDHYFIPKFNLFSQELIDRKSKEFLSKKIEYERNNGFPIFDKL
hcGAS inh: inhibitors of human cGAS; Q8N884; recombinant h-cGAS, ATP depletion, Kinase-Glo luminescence; inhibition, % at 12.5 µM; hit rate 0.081% among 290,000;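 further: 0% = vehicle reaction and 100% = reaction without DNA for no activity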
* marks the source's active call; other numbers are inactive results; . = no result shown; + = active, no number; ! = not active in a repeat. A selection: hits, their analogues and other compounds. The true share with any hit is near 0.24%. Unless noted, no stated cut-off is given here; in the data, active means inhibition above about 40%; inactive means the rest.

SMILES	NPYLR7 agonist	mcGAS lum	hcGAS inh
CC(=O)Nc1sc2c(c1-c1nc3ccccc3s1)CCN(C(C)=O)C2	3.3	.	7.2
O=C(Sc1cccc2cccnc12)c1ccccc1Cl	-6.7	43.9*	59.8*
CCOc1ccc(CC(=O)Oc2coc(CSc3nccc(C)n3)cc2=O)cc1	-1.2	58.7*	0.3
CCCCNc1ccc(NCCCC)c2c1C(=O)c1ccccc1C2=O	-0.3	-6.7	-11.9
CC(C)(C)c1ccc(/C=C2\SC(=S)NC2=O)cc1	-10.9	-1.1	6.5
OCCN(CCO)c1nc(N2CCCCC2)c2nc(N(CCO)CCO)nc(N3CCCCC3)c2n1	74.5*!	-3.1	0.5
Cc1c2ccccc2[nH]c2c1oc1cc(=O)ccc12	12.7	.	-5.6
O=C1c2ccccc2-c2nc3nonc3nc21	-0.2	53.2*	1.4
CCN1CCc2c(sc(NC(=O)C3=COCCO3)c2-c2nc3ccccc3s2)C1	59.9*	.	38.8
CCOC(=O)C1CCCN(CC(=O)N2N=C(c3ccccc3Cl)CC2c2ccc(Cl)cc2)C1 (configuration not stated)	42.0*	-0.1	2.1
O=c1oc2c(O)c(O)cc3c(=O)oc4c(O)c(O)cc1c4c23	-10.2	.	43.2*
O=C1c2ccccc2C(=O)c2c(O)c(O)cc(O)c21	-2.5	5.5	-24.4
COc1cc(OC)cc(C(=O)N2CCN(c3nc(C4CCCCC4)nc4sc5c(c34)CCCCC5)CC2)c1	-3.0	-3.4	-7.2
Nc1nc(Cl)nc2c1ncn2[C@@H]1O[C@H](COP(=O)(O)OP(=O)(O)OP(=O)(O)O)[C@H](O)C1O (some centres not stated)	128.7*	8.8	2.2
COCCCNCc1c(-c2ccccc2)noc1N1CCc2ccccc2C1	15.2	.	-3.3
CCOC(=O)C1=C(O)/C(=C\c2cc(OC)cc(OC)c2)SC1=Nc1ccccc1F	-5.7	1.8	4.0
Cc1ccn2c(NC(C)(C)CC(C)(C)C)c(-c3ccc(OC(=O)c4cccc5ccccc45)cc3)nc2c1	13.4	-7.1	-7.2
CC(=O)Nc1ccc(F)c(NC(=O)c2ccc(S(=O)(=O)C(C)C)cc2)c1	12.7	.	-14.5
CN1C(=S)N(c2ccc3c(c2)OCO3)C(=O)/C1=C\c1cccc(OCCO)c1	33.8	-2.8	-1.3
Cc1ncoc1C(=O)N1CCC2(CCCN(Cc3cccc(F)c3F)C2)C1 (configuration not stated)	2.3	.	-8.3
Cc1ccccc1Nc1nc(N)nc(COc2ccc3c(c2)OCO3)n1	0.2	-7.1	-3.5
COc1ccccc1C=C1SC(=S)N(Cc2ccco2)C1=O	11.4	.	-9.2
CCCCC(=O)Nc1sc2c(c1-c1nc3ccccc3s1)CCN(C(C)=O)C2	3.3	.	-0.6
CCOC(=O)c1cc(O)c(C(=O)OCC)s1	62.4*!	-4.0	-2.9
COc1ccc(CNC(=O)C2CC=CCC2C(=O)N2CCN(c3ccccn3)CC2)cc1 (configuration not stated)	-1.7	-2.5	-1.1
SMILES	NPYLR7 agonist	mcGAS lum	hcGAS inh
O=C(NCc1ccccn1)c1cc2c(ccc3ccccc32)oc1=O	11.1	.	-6.0
CC(C)(NC(=O)c1cccs1)C(=O)NC1CCN(Cc2ccccc2)C1 (configuration not stated)	13.4	.	-1.3
Cc1cccc2[nH]c(CCNC(=O)c3cc(C(C)C)on3)nc12	3.5	-9.1	72.6*
O=C(CN1CCc2[nH]c3ccccc3c2C1)N1CCOCC1	-8.5	.	-1.0
CC1=C[C@@H](CN2CCC[C@H]2CO)[C@H](C(C)C)C[C@H]1Cc1nnc(C)o1	-6.6	-3.5	-4.8
CCCN(Cc1cc(C)ccc1C)CC(O)Cc1ccccc1 (configuration not stated)	3.3	62.3*	-5.3
CC(C)c1cc(CNC(=O)C2CC(=O)N(Cc3ccccn3)C2)on1 (configuration not stated)	2.3	-12.2	-4.9
CN1CCN(C(=O)C2CCc3ccccc3N2C(=O)c2ccc(F)cc2F)CC1 (configuration not stated)	8.1	-8.1	-2.0
CC(=O)c1ccc(-n2c(=O)c3ccccc3c3ccccc3c2=O)cc1	4.2	.	-5.6
O=C(CCCc1cccs1)N1CCCC(CNS(=O)(=O)c2cccs2)C1 (configuration not stated)	20.9	.	-4.6
O=C(Nc1cccc(-c2cccc(-c3ccc4c(c3)OCCO4)n2)c1)C1CCCCC1	-6.8	-5.9	-8.5
Cc1ccc2oc(CN(Cc3ccccc3Cl)C(=O)c3ccc(Cl)nc3)nc2c1	23.7	-8.4	-3.3
N#CC(=CC=Cc1ccco1)C(N)=S	6.1	79.2*	61.3*
COc1ccc(NC(=O)c2cc(=O)c(OC)cn2C)cc1	-1.1	.	-2.2
O=C1NC(=O)C2C1Sc1[nH]c(=O)sc1C2c1ccco1 (configuration not stated)	13.4	.	45.1*
O=C(O)CN1C(=O)/C(=C\c2cc([N+](=O)[O-])cc(Br)c2O)SC1=S	81.1*	66.5*	50.7*
COc1ccc(C(=O)N2CCC3(CC2)OCC(C(=O)NC(C)c2ccccc2)N3C(=O)c2ccccc2C)cc1 (configuration not stated)	-0.8	0.3	-1.0
CC1CCCCC1OCCNC(=O)C1(c2ccc(F)cc2)CCC1 (configuration not stated)	54.7*	.	-2.8
COc1ccc(/C=C2\SC(=S)N(C(CCSC)C(=O)O)C2=O)cc1OC (configuration not stated)	-2.4	-3.3	-8.4
CC1CCN(c2ccc(NC(=O)c3ccc(Cl)cc3Cl)cc2C(=O)NCc2ccc(F)cc2)CC1	0.6	-5.4	-2.8
COc1ccccc1C1=NN=C(N2CCOCC2)SC1	-0.7	.	3.9
COc1cccc(C=C2N=C(c3ccccc3F)OC2=O)c1	7.2	.	2.7
COc1ccc(C(=O)COc2ccc(-c3noc(C(C)C)n3)cc2)cc1	6.9	.	+
COCCn1c(C)cn2c3c(=O)n(Cc4ccc(Cl)cc4)c(=O)n(C)c3nc12	51.8*	-7.8	-6.8
CCN1CCN(c2ccccc2NS(=O)(=O)c2ccccc2Br)CC1	2.3	-5.9	-4.4
SMILES	NPYLR7 agonist	mcGAS lum	hcGAS inh
COCCCn1c(C)cn2c3c(=O)n(Cc4ccc(Cl)cc4)c(=O)n(C)c3nc12	12.3	.	-8.7
O=C(O)c1cc(-c2ccc3c(c2)OCO3)nc2c1cnn2Cc1ccncc1	-4.9	.	-4.8
Cc1ccc(CN(Cc2ccc(F)cc2)CC(O)Cc2ccccc2)c(C)c1 (configuration not stated)	30.0	-5.0	-3.9
Cc1cc(C)c2c(c1)OC/C(=C\c1csnn1)C2=O	-3.8	44.8*	-0.9
COc1ccc(S(=O)(=O)NCC2CCCN(C(=O)C3CCOCC3)C2)cc1 (configuration not stated)	-1.4	-4.2	-2.2
CC(C)[C@@H]1C[C@@H]2C[C@H](N(CC(=O)O)C(=O)c3cnccn3)C[C@@H]2CO1	31.3	-3.3	-2.0
CCSCCNC(=O)c1ccc(-c2cc(-c3cccc4c3OCCO4)[nH]n2)cc1	5.8	-5.9	-5.4
CCOc1cccc(C=C2Oc3cc(O)ccc3C2=O)c1OC	69.7*	.	-3.6
CN1CCN(Cc2cccc(NCc3cnn(C)c3)c2)CC1	-2.4	-1.8	2.6
CCN(C(=O)c1sc(NC(=O)CCl)c(C#N)c1C)C1CCCCC1	-7.0	1.2	-2.6
CCCCN1C(=O)C(=Cc2cccnc2)NC1=S	5.6	.	-6.3
